Percent Effect data for eleven molecules are collected here from ChEMBL document CHEMBL3988442, “University of Dundee, Small-Polar-MMV Screening Library” (2021).

Parameters in all cases: scale not given: direction of the effect not stated beside the values
Test [1] concerns the target Protein translocase subunit SecA (Escherichia coli (strain K12)) (UniProt P10408). The experiment in a line: Assay to Identify E. coli SecA ATPase Inhibitors. It counts as functional. To be noted: 30 µM.
Test [2] concerns the target T1, Ubiquitin-activating enzyme e1, putative (Leishmania donovani (strain BPK282A1)) (UniProt E9BSI1).
T1 sequence (whole entry): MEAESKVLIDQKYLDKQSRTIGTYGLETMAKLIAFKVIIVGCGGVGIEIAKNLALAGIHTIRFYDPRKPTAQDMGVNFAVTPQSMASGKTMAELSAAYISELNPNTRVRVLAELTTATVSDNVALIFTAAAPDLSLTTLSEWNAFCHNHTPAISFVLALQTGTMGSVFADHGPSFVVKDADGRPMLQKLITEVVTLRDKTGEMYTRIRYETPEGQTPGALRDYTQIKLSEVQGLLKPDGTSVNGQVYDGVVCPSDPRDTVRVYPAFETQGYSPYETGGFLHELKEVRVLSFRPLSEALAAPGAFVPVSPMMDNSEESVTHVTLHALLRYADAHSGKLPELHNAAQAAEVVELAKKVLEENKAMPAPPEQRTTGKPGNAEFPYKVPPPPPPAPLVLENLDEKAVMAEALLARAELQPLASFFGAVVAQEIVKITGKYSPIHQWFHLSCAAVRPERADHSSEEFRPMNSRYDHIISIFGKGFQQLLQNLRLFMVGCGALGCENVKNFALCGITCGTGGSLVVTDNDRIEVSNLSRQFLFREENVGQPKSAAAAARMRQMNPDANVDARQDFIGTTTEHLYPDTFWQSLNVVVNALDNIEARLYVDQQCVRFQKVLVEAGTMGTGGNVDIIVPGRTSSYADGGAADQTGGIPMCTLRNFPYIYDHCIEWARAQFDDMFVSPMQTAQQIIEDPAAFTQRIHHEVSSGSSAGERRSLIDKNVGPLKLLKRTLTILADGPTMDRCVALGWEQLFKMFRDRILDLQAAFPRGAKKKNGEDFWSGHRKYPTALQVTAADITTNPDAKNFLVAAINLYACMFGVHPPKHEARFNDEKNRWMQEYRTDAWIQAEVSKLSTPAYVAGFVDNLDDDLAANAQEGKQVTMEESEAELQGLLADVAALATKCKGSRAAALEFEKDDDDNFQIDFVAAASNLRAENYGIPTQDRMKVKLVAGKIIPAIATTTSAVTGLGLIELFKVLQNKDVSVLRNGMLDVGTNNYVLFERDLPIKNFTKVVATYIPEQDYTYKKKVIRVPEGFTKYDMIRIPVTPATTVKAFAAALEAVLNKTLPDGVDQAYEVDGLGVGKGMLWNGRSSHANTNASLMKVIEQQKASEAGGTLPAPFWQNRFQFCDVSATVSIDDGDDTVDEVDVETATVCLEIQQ
In words: Leishmania donovani Ubiquitin Activating Enzyme (LdE1). It counts as functional. Particulars: 30 µM.

In test [3] the target is AMP-activated protein kinase, AMPK (Homo sapiens) (UniProt P54646+O43741+P54619+Q9UGJ0+Q9Y478+Q13131+Q9UGI9). In words: AMP-dependent Kinase enzyme assay. An in vitro enzyme assay that detects ADP turnover that is directly proportional to AMPK activity. This uses naive AMPK that is activated during the assay with MK-8722. It counts as functional. To be noted: 30 µM.
Test [4] has as its target Sialic acid-binding Ig-like lectin 9 (Homo sapiens) (UniProt Q9Y336). In words: Hs-Siglec9 ALPHAscreen SOP 20170721. Particulars: 10 µM.
Test [5] concerns Trypanosoma cruzi. In words: Trypanosoma cruzi phosphomannomutase and mannose-1-phosphate guanylyltransferase assay. It counts as functional. To be noted: 10 µM.
Test [6] has as its target T2, Arginase-2, mitochondrial (Homo sapiens) (UniProt P78540).
T2 sequence (whole entry): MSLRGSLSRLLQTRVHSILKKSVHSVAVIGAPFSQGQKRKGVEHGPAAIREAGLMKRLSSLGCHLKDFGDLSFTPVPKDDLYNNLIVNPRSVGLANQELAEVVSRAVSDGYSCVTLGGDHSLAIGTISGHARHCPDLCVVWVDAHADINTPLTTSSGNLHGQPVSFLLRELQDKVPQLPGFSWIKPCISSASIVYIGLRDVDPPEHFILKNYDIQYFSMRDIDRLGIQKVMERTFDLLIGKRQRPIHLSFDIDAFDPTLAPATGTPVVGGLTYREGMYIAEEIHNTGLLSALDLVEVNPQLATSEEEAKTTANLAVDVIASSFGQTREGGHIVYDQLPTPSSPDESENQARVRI
In words: in vitro enzyme assay to detect the production of urea directly proportional to the activity of Arginase II. Also: in the data most compounds retested in dose-response had high values. To be noted: 33.3 µM. In kind it is functional.

Test [7] deals with T3, Proteasome subunit beta (Trypanosoma cruzi) (UniProt O96673).
T3 sequence (whole entry): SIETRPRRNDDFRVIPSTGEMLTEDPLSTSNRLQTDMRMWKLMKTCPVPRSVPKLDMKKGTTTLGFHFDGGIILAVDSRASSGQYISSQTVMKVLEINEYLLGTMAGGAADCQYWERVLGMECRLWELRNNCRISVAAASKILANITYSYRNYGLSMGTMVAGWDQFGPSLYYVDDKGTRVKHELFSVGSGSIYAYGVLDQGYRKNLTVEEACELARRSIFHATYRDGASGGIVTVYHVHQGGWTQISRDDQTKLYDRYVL
In words: Trypanosoma cruzi proteasome chymotrypsin-like activity (TcProtChymo) assay. Also: in the data most compounds retested in dose-response had high values. It counts as functional. Particulars: 9.37 µM.

The species named for test [8] is Homo sapiens. The experiment in a line: To identify inhibition of the IFN signalling (Jak-Stat) pathway via expression of an eGFP reporter gene under the control of an IFN-stimulated response element (ISRE) containing MxA promoter. In kind it is functional. Particulars: 30 µM. (Reporter assays use an easily measured gene product as a stand-in for the process of interest.)

The target in test [9] is T4, Tyrosyl-tRNA synthetase, putative (Trypanosoma cruzi (strain CL Brener)) (UniProt Q4DSP6).
T4 sequence (whole entry): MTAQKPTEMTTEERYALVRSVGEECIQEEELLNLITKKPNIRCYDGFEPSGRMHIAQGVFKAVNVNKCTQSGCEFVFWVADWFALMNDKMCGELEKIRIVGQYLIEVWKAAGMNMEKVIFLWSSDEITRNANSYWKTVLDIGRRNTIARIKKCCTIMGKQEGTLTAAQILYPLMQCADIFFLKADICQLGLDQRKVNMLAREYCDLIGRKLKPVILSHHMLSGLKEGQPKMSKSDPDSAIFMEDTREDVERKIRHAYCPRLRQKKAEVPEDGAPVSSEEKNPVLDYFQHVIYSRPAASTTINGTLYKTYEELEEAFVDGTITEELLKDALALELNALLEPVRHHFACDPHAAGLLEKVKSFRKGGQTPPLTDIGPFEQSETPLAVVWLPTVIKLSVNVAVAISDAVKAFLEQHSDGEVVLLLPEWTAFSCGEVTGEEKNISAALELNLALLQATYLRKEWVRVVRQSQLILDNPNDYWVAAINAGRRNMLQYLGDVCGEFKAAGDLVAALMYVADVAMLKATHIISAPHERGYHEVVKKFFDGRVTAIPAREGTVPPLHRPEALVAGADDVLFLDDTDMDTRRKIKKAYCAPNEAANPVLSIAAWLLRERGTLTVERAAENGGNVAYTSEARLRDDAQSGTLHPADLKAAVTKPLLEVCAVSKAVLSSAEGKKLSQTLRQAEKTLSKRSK
In words: Trypanosoma cruzi tyrosyl tRNA synthetase (TcYRS) _High Tyrosine SOP. Also: in the data most compounds retested in dose-response had high values. It counts as functional. Particulars: 30 µM.

Test [10] concerns the target T4, Tyrosyl-tRNA synthetase, putative (Trypanosoma cruzi (strain CL Brener)). In words: Trypanosoma cruzi tyrosyl tRNA synthetase (TcYRS) SOP. To be noted: 30 µM. It counts as functional.
Test [11] deals with Chromo domain-containing protein 1 (Saccharomyces cerevisiae (strain ATCC 204508 / S288c) (Baker's yeast)) (UniProt P32657). The experiment in a line: ScCHD-1 Enzyme Inhibition Assay. Also: in the data most compounds retested in dose-response had high values. In kind it is functional. Particulars: 30 µM.
Chromo domain-containing protein 1 (Saccharomyces cerevisiae (strain ATCC 204508 / S288c) (Baker's yeast)), sequence (P32657 whole entry, the tested form may be a part): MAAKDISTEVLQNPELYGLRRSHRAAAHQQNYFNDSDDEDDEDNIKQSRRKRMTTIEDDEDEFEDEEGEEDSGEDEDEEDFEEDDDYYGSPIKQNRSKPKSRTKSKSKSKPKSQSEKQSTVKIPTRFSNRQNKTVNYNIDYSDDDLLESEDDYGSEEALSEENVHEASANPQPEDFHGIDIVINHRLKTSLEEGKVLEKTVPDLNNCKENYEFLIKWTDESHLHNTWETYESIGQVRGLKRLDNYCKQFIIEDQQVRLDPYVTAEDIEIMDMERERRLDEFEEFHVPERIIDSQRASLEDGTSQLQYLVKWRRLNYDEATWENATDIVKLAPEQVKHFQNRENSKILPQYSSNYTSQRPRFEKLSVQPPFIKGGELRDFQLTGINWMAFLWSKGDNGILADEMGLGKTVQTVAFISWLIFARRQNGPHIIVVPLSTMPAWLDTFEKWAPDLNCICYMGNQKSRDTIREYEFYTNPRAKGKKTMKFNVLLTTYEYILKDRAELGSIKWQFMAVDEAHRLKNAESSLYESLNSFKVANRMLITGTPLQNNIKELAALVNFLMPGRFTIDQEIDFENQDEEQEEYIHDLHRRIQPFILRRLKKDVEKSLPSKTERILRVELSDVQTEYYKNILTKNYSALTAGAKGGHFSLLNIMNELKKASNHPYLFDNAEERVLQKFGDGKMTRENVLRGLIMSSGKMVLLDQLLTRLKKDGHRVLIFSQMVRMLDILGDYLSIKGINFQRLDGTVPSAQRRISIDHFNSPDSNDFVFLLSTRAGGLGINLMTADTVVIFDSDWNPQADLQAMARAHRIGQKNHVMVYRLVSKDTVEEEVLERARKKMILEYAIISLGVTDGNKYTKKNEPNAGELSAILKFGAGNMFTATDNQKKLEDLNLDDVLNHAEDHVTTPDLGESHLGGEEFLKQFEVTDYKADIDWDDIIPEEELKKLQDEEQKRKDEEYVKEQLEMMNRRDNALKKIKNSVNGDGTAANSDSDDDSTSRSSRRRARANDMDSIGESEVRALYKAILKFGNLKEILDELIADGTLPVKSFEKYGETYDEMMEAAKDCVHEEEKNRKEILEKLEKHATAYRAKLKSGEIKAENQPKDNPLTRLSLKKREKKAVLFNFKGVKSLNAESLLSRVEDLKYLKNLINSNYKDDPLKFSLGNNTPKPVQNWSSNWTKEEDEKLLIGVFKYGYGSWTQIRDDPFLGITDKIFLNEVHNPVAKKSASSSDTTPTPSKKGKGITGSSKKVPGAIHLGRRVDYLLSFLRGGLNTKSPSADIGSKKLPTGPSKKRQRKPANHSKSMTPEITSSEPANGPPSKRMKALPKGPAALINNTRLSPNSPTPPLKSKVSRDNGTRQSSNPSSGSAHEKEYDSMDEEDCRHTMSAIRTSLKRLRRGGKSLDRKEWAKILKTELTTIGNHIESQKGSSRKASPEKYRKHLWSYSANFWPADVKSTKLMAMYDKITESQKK

For some of these results: Entries with a potency or affinity are not part of this list.

Protein translocase subunit SecA (Escherichia coli (strain K12)), sequence (P10408 whole entry): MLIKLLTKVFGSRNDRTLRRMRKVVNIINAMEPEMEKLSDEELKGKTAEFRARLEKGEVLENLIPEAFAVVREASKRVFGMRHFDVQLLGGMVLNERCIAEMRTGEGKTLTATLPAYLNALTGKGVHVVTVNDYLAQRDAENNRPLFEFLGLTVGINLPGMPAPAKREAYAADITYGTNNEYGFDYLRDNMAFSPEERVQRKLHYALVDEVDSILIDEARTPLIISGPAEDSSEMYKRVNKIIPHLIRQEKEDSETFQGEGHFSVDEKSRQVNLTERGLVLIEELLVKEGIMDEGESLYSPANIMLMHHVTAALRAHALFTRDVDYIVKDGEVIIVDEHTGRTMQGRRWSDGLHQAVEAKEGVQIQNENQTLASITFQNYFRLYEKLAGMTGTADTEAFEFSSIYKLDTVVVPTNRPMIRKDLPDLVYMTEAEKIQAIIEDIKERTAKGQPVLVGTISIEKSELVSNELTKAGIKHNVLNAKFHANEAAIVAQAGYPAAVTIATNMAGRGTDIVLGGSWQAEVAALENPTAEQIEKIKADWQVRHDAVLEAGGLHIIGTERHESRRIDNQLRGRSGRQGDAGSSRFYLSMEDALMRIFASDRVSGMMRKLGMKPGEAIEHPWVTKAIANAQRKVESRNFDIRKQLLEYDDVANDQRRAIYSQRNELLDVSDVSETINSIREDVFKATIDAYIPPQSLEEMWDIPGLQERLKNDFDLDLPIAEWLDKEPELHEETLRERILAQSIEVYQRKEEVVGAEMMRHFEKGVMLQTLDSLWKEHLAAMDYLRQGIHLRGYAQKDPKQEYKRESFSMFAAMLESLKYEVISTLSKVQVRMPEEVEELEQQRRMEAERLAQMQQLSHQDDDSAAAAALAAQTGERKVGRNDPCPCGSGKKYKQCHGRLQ
Sialic acid-binding Ig-like lectin 9 (Homo sapiens), sequence (Q9Y336 whole entry): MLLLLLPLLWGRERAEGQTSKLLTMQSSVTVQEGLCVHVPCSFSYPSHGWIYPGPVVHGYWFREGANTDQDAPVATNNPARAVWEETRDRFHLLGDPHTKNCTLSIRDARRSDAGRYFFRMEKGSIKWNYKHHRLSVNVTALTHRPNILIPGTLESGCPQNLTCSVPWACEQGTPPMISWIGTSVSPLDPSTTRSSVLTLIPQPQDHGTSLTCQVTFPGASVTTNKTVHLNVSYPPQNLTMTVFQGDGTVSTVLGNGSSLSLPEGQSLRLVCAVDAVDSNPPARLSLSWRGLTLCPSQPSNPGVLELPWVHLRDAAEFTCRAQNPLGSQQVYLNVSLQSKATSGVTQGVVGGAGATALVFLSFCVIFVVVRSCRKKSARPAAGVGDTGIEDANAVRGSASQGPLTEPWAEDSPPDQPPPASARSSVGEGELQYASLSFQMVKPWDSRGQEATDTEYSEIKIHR

For the molecule `O=C(c1cccc(Cn2ccnc2)c1)N1CCCC(n2ccnc2)C1` (stereo unspecified), the Percent Effect in [1] is -0.331%; in test [2] it was 16.2%; in test [3] it was -8.78%; in [4], 1.96%; in test [5], 5.11%; in test [6], -2.4%. The Percent Effect was 7% in test [7]; 29% in test [8]; 5.94% in test [9]; 25.6% in test [10]; -6.66% in [11].
Take `Cc1nnc(N2CCOC(Cn3cccn3)C2)c(C#N)c1C` (stereo unspecified): the Percent Effect in [1] is -1.71%; in [2], -5.26%; in test [3] it was -36.6%; in [4], 1.01%; in [5], 2.26%; in test [6], 4.21%. Besides, the Percent Effect in test [7] was -0.334%; in [8], -3.56%; in test [9], 2.45%; in test [10] it was 0%; in test [11] it was -0.172%.
Regarding `CCOCC(O)CN1CCN(C(=O)c2ccc(OC)cc2F)CC1` (stereo unspecified), the Percent Effect is -4.94% in test [1]; 18.2% in test [2]; -0.292% in test [3]; 4.59% in [4]; 1.87% in test [5]; 2.85% in [6]. The Percent Effect in test [7] was 0.676%; in test [8], 13.6%; in [9] it was 7.77%; in test [10], 14.6%; in [11], -9.36%.
`CN(C)CCn1c(=O)oc2ccc(NC(=O)C3CCCO3)cc21` (stereo unspecified): the Percent Effect in test [1] was -6.72%; in test [2], 5.33%; in test [3], -5.94%; in [4], 4.64%; in test [5], -1.85%; in test [6], 1.56%. Besides, the Percent Effect in test [7] was 6.8%; in [8] it was 5.49%; in [9], 8.2%; in test [10], 11.1%; in test [11] it was -5.1%.
Consider `CCN(CC1CN(Cc2ncc(C)o2)CCO1)c1cccnn1` (stereo unspecified), for which the Percent Effect in test [1] was -4.91%; in test [2], -2.67%; in test [3], -8.97%; in [4], 2.4%; in test [5], 5.16%; in [6], 2.6%. For the same molecule, the Percent Effect in [7] is 12.2%; in [8], 12%; in [9], 7.1%; in [10] it was 6.17%; in test [11], -0.756%.
As to `CCC(NC(=O)C1CCN(S(C)(=O)=O)CC1)c1ccc(OC)c(OC)c1` (stereo unspecified), the Percent Effect was -2.12% in [1]; -2.6% in test [2]; 3.25% in [3]; -1.28% in test [4]; -1.48% in [5]; -5.52% in test [6]. Further, the Percent Effect was 11.2% in [7]; -4.52% in test [8]; 3.23% in [9]; 1.24% in test [10]; 3.51% in [11].
With `CCOCCOc1ccccc1C(=O)N1CCCC(c2ncc[nH]2)C1` (stereo unspecified), the Percent Effect was -3.41% in [1]; 8.22% in test [2]; 11.4% in test [3]; 0.341% in test [4]; 0.979% in test [5]; 3.64% in [6]. In addition, the Percent Effect in test [7] was 23.2%; in test [8], 6.64%; in test [9], 8.6%; in test [10] it was 17.5%; in test [11] it was -11.5%.
In the case of `COCCN1CCC2(CC1)CN(C(=O)N(C)C)c1ccc(C)cc12`, the Percent Effect in [1] was -5.7%; in test [2] it was 5.41%; in test [3], -1.76%; in test [4], -3.94%; in test [5], -3.62%; in test [6], 2.23%. The Percent Effect in [7] came out at 6.83%; in test [8], 12.1%; in [9], 0%; in test [10], 5.13%; in test [11], 0.0767%.
Take `Cc1cnc(NC(=O)N2CCCC2)s1`: the Percent Effect in test [1] is -4.49%; in test [2] it was 2.7%; in [3] it was -1.71%; in [4] it was 2.98%; in [5], 8.5%; in test [6] it was -0.744%. The Percent Effect came to 15.4% in test [7]; 6.72% in test [8]; 1.07% in test [9]; 3.7% in test [10]; 1.48% in test [11].
`CSCc1cccc(S(=O)(=O)N2CCC(C)CC2)c1`: the Percent Effect in test [1] is -5.58%; in test [2], -4%; in test [3], 7.56%; in test [4], 1.46%; in [5], -5.5%; in test [6], -5.11%. Further, the Percent Effect in test [7] is 7.39%; in test [8], 27.8%; in [9] it was -11.6%; in test [10], -10.3%; in test [11], -6.13%.
Take `O=C(CCNC(=O)c1ccoc1)NCc1ccccc1F`: the Percent Effect in test [1] was 2.18%; in [2], 13%; in [3], 3.8%; in test [4], -2.98%; in test [5] it was -2.45%; in test [6], 6.53%. The Percent Effect in test [7] was 19.5%; in test [8] it was 24%; in [9], 5.71%; in test [10], 18.8%; in test [11], -3.8%.
